Results reported in PubChem BioAssay (NCI).
Compounds without any hit were thinned out: in the full panel of roughly 79,000, 15% have a hit. Cut-off read from the data, not from the text of the source: active = growth inhibition above about 70%; inactive = the rest.

Key:
[1] = NCI Yeast Anticancer Drug Screen. Data for the rad50 strain (AID 155);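 note: 0% = growth of vehicle-only cultures of the same strain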; settings: S. cerevisiae rad50 strain growth inhibition; at 50.0 µM; hits give high values
Procedure, shortened: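 Growth of the mutant yeast was measured after compound exposure and referenced to vehicle-treated cultures.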

[2] = NCI Yeast Anticancer Drug Screen. Data for the mec2-1 strain (AID 157); settings: S. cerevisiae mec2-1 strain, at 50.0 µM, hits give high values
Procedure, shortened: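 Growth inhibition is read against vehicle-treated controls after compound exposure of the mec2-1 yeast strain, which is defective in DNA damage repair or cell cycle control.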

[3] = NCI Yeast Anticancer Drug Screen. Data for the sgs1 mgt1 strain (AID 161);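 note: 0% = growth of cultures given vehicle only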; settings: S. cerevisiae sgs1 mgt1 strain, at 50.0 µM, hits give high values
Procedure, shortened: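 Compounds are added to genetically altered yeast, and growth is compared with cultures given vehicle alone to give percent inhibition.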

[4] = NCI Yeast Anticancer Drug Screen. Data for the cln2 rad14 strain (AID 165);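 note: 0% = growth equal to vehicle treated cultures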; settings: S. cerevisiae cln2 rad14 strain, at 50.0 µM, hits give high values
Procedure, shortened: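 Growth inhibition, relative to vehicle-treated controls, is the read-out. The test organism is a yeast strain with defined genetic alterations, cln2 rad14.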

[5] = NCI Yeast Anticancer Drug Screen. Data for the bub3 strain (AID 167); settings: S. cerevisiae bub3 mutant strain, at 50.0 µM, hits give high values
Procedure, shortened: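 Whole-cell yeast assay. The mutant strain was incubated with compounds, and growth inhibition was determined by comparison with vehicle-treated cells.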

[6] = NCI Yeast Anticancer Drug Screen. Data for the mlh1 rad18 strain (AID 175); settings: S. cerevisiae mlh1 rad18 strain growth inhibition; at 50.0 µM; hits give high values
Procedure, shortened: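 Cells of a genetically altered yeast strain, deficient in DNA damage repair, were treated with compound. Their growth was then compared with that of vehicle-treated cultures to give inhibition.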

Measured: growth inhibition

Nc1ccccc1/C(O)=C1/CCOC1=O
inactive: [1] 0.6% | [2] -23.6% | [3] 2.15% | [4] 1.5% | [5] 15.3% | [6] -3.2%

O=C(O)COc1ccccc1/C=C1/SC(=S)N(c2ccccc2)C1=O
inactive: [1] -1.4% | [2] -10.8% | [3] -7.25% | [4] -41.5% | [5] 0.55% | [6] 1.1%

CC1(C)CCCc2c(-c3ccccc3)cc3c4ccccc4cc[n+]3c21
inactive: [1] -8.5% | [2] -5.55% | [3] -14.6% | [4] -21.6% | [5] -5% | [6] -14.1%

Cc1ccc(C2(c3ccc(Cl)cc3)c3ccccc3C3=NCCN32)cc1 (stereo unspecified)
inactive: [1] 19.9% | [2] 9.15% | [3] 25.6% | [4] 23% | [5] 28.1% | [6] 30.7%

Cn1c(=O)nc(N)n(NC(=O)CCl)c1=O
inactive: [1] 30.6% | [2] 10.3% | [3] 23.6% | [4] 9.9% | [5] -6.6% | [6] 15.4%

COc1ccc(C)cc1N=NC1C(=O)N(C(=O)CC(=O)Nc2ccccc2OC)N=C1c1ccccc1 (stereo unspecified)
inactive: [1] 12.8% | [2] -1.5% | [3] -7.4% | [4] 6.55% | [5] 2.35% | [6] 15.3%

Cc1ccccc1NC(=O)C(=O)Cc1nc2ccccc2s1
inactive: [1] 14.8% | [2] -8.7% | [3] -1.5% | [4] 11.8% | [5] 9.15% | [6] 20.4%

Oc1ccc(O)c2c1CC=CC2
inactive: [1] 12.2% | [2] 22.6% | [3] 27.9% | [4] 13% | [5] 18.3% | [6] 16.4%

NC(=O)C1=NNc2ccccc2C(=O)N1c1ccccc1
inactive: [1] 8.3% | [2] -10.2% | [3] -20.1% | [4] 9.9% | [5] 6.9% | [6] 2.55%

C[n+]1ccc(/C=C/c2ccc(O)c(O)c2)c2ccccc21
inactive: [1] 49.8% | [2] 33.5% | [3] 41.2% | [4] 20.5% | [5] 3.5% | [6] 43%

O=C(COc1c(Cl)cc(Cl)c2ccccc12)NC1c2ccccc2Oc2ccccc21
inactive: [1] 22.6% | [2] 0.4% | [3] 34.1% | [4] 7.45% | [5] 10.2% | [6] 14.4%

Cc1occc1C(=S)Nc1ccc(Cl)c(OCC(=O)OC(C)(C)C)c1
inactive: [1] 49% | [2] 50.6% | [3] 49.2% | [4] 40.2% | [5] 46.6% | [6] 38.9%

N#CCC(=O)NCCc1c[nH]c2ccccc12
inactive: [1] -18.1% | [2] 0.2% | [3] -14.7% | [4] -32.8% | [5] -6.1% | [6] -27.8%

COc1ccc(C2C(C(=O)NCc3ccccc3)=C(C)NC(C)=C2C(=O)NCc2ccccc2)cc1OC
inactive: [1] -1.8% | [2] -4.5% | [3] -23.6% | [4] 8.4% | [5] 3.35% | [6] 16.9%

Clc1ccc(C=Nc2ccccc2)c(Cl)c1
inactive: [1] 23.9% | [2] 10.8% | [3] 20.9% | [4] 11.5% | [5] -2.75% | [6] 26.6%

Ic1ccc2c[n+]3ccccc3cc2c1
inactive: [1] -11.7% | [2] 25.9% | [3] 8.85% | [4] -29.8% | [5] 1.75% | [6] -3.95%

O=C(c1ccccc1)C(O)(Cc1ccccc1)c1ccccc1 (stereo unspecified)
inactive: [1] 1.9% | [2] 17.2% | [3] 20.8% | [4] 22.8% | [5] 14.4% | [6] 12%

NC(=O)Cc1[nH]ccc1C(=O)O
inactive: [1] 9.4% | [2] -9.75% | [3] -0.05% | [4] -18.6% | [5] -4.15% | [6] 12.1%

CCCCCCCCCCCCOP(=O)(O)OP(=O)(O)OCC1OC(n2ccc(N)nc2=O)CC1O (stereo unspecified)
inactive: [1] 27.9% | [2] 21.5% | [3] 27.6% | [4] 17.1% | [5] 22.1% | [6] 18.2%

O=C(C[n+]1cccc(C(=O)Nc2ccc(Cl)cc2)c1)Nc1ccccc1
inactive: [1] -10.9% | [2] -13.7% | [3] -2.45% | [4] 15.2% | [5] -4.35% | [6] 0.65%

CCCCCC(/C=C/c1ncccc1OCCCCCC(=O)O)=N\NC1=NCCN1
inactive: [1] 16.8% | [2] -17.6% | [3] -13.6% | [4] -25.4% | [5] -44.6% | [6] 11.7%
